# Source: PubChem
# Only a selection was taken, and hits are over-represented in it overall.
# Tg IFNy HTS – blocks Toxoplasma gondii growth in the presence of IFN-gamma; Toxoplasma gondii growth in IFN-gamma-treated host cells; stronger effect = lower value; activity change, negative = inhibition, % (concentration not given with the values); 3.8% of 69,000 active; in the data active = activity change below about -70%, passing the limit was not always enough;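 also: host cells are HeLa cells infected with Toxoplasma gondii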
# * = called active by the depositor; i = inactive; ! = a repeat was not active.
SMILES,Tg IFNy HTS
Cc1oc(-c2ccc(NC(=O)c3ccc(F)cc3Cl)cc2)nc1Cn1cccn1,-49
Cc1c(CN(C)Cc2cccc(C(C)(C)C)c2O)cnn1C,-93*
O=c1oc2ccc(Cl)cc2cc1-c1nc(-c2ccccc2)c2cc(Cl)ccc2n1,4
Cc1ccc(S(=O)(=O)Nc2ccc3c(c2)C(=O)N([C@H](C)CO)C[C@H](C)[C@H](CN(C)S(=O)(=O)c2cccs2)OCCCC[C@H](C)O3)cc1,-121*
CNC(=O)c1ccc(-c2nc(CN3CCN(S(=O)(=O)c4ccc(OC)cc4)CC3)c(C)o2)cc1,14
COc1ccc(F)cc1C(=O)C1CCCN(Cc2cn(C)nc2-c2ccccc2)C1 (stereo not drawn),-3
CCN(CC)c1ncnc2c1cnn2CC(=O)NCc1ccc(OC)cc1,-99*
CCCN(CCC)S(=O)(=O)c1ccc(C(=O)ON=C2C3CC4CC(C3)CC2C4)cc1,-79*
Cc1cc(C(F)F)n2ncc(C(=O)Nc3ccc4c(c3)N(C)CCC4)c2n1,20
Cc1cc(Nc2cnccn2)cc(C2CCCN(C(=O)CN3CCc4ccccc4C3)C2)n1 (stereo not drawn),28
CCc1[nH]c2ccc(CNc3ncc(F)c(N4CCOCC4)n3)cc2c1C,-48
CC(C)(C)c1ccc(C(=O)N2NC(=Nc3ccccc3)SC2(C)C)cc1,-87*
Cc1cc(C)n(CCCN(C)Cc2cc3n(n2)CCNC3)n1,20
O=C(c1cc2cccnc2n(Cc2ccc(F)cc2)c1=O)N1CCN(c2ccccc2Cl)CC1,-84*
CC(Cn1cnc2c3cc(F)ccc3n(CC(=O)NC3CCCC3)c2c1=O)c1ccccc1 (stereo not drawn),-102*
COc1ccc(NC(=O)N(C)C[C@@H]2OCc3cnnn3CCCC(=O)N([C@H](C)CO)C[C@@H]2C)c(OC)c1,i
COc1cccc(C2(NC(=O)CCN3Cc4ccccc4C3=O)CCCC2)c1,61
Cc1cccc(NC(=O)CC(=O)N(C)Cc2cc(C(C)(C)C)n[nH]2)c1C,-5
Cc1csc(CN2C[C@H]3CCCO[C@H]3[C@H](N3CCCC3)C2)n1,-1
O=C(Nc1ccc(Br)cc1)C1CC(c2c(F)cccc2Cl)=NO1 (stereo not drawn),0
COC(=O)C(CO)NCC(=O)NC1CCCCCCC1 (stereo not drawn),-65
CCNC1(C(N)=O)CCN(c2ncnc3c2nc(-c2ccccc2Cl)n3-c2ccc(Cl)cc2)CC1,18
CC1(C(=O)N2CCn3cncc3C2)CCCCO1 (stereo not drawn),7
CCc1nc2cc(NC(=O)COc3ccccc3-c3nc(C)no3)ccc2n1CC,-74*
Cn1cc(N2C(=O)CC3C2CCN3CCc2ccccc2)cn1 (stereo not drawn),-15
SMILES,Tg IFNy HTS
CN(Cc1cc(-c2ccncc2)no1)Cc1ccc(Cl)s1,-13
CN1CCC2(CN(Cc3cccnc3)CC23CCN(C(=O)N2CCCC2)CC3)C1=O (stereo not drawn),8
O=C(Cc1ccccn1)N1CC2(C1)[C@H](c1ccccc1)[C@@H](CO)N2C(=O)c1ccncc1,14
C[C@@H]1CN([C@@H](C)CO)C(=O)CCCn2nncc2CO[C@H]1CN(C)C(=O)Nc1ccccc1C(F)(F)F,39
C=CCn1c(SCc2ccccn2)nc2c([nH]c3ccccc32)c1=O,30
CCCCNc1nc(-c2nnc(-c3ccccc3)o2)nc2ccccc12,-89*
O=C(CCC1CCCC1)N1CCc2c([nH]c3ccccc23)C1c1cccnc1 (stereo not drawn),104
Cc1cc(C(=O)N2CC[C@H]3O[C@@H](c4ccncn4)C[C@@H]3C2)no1,-7
Cc1ccc(CNC(=O)c2nc(Nc3ccc(F)cc3)c3ccccc3n2)cc1,-32
C[C@H](CO)N1C[C@H](C)[C@@H](CN(C)C(=O)c2cc(-c3ccccc3)on2)OCc2cnnn2CCCC1=O,66
Cn1c(=O)c(-c2nc(-c3ccccc3Cl)no2)c(O)c2ccccc21,39
c1csc(-c2nnc3n2C2(CCCC2)Cc2ccccc2-3)c1,-97*
COc1ccc(CNC(=O)c2nc(Nc3ccccc3)c3ccccc3n2)c(OC)c1,-54
O=C(NC(=O)c1csc(-c2ccc(C(F)(F)F)cc2Cl)n1)Nc1ccc(F)cc1,-98*
CC1CCN(C(=O)c2nc(-c3cccc(F)c3)n3c2CCCCC3)CC1,-59
Cc1ccc(-c2nc(C)c(CCNC(=O)C(=O)Nc3ccc(Cl)cc3)s2)cc1,83
O=C(Nc1ccc2ccccc2n1)c1cc(Cl)sc1Cl,147
CN(CCCc1nccn1C)Cc1cc2n(n1)CCCNC2,7
COc1ccc(-c2nc(NCCCN3CCOCC3)c3ccccc3n2)cc1,-29
COc1cc(N2CCC(N3CCN(C)CC3)CC2)ccc1Nc1ncc(Cl)c(Nc2ccccc2S(=O)(=O)C(C)C)n1,-83*
OC(c1ccccc1)C1CCN(CCc2ccccc2)CC1 (stereo not drawn),18
Cn1nc(CN2CCCCC2)c2c1CN(C(=O)c1cccc(C#N)c1)C2,3
CCn1c(SCc2nc(-c3cccc(Cl)c3)oc2C)nc2c(=O)[nH]cnc21,165
Cc1nc(-c2ccc(Cl)cc2)sc1CCNS(=O)(=O)CCc1ccccc1,257
COc1cc(C(=O)Oc2ccc(C3CCCCC3)cc2)cc(OC)c1OC,-94*
SMILES,Tg IFNy HTS
Cc1ccc(S(=O)(=O)Nc2ccc3c(c2)C(=O)N([C@@H](C)CO)C[C@@H](C)[C@H](CN(C)S(=O)(=O)c2cccs2)OCCCC[C@@H](C)O3)cc1,-103*
COc1cccc(S(=O)(=O)N2CCCCN3[C@H](C2)[C@@H](c2ccc(C#CCC(C)C)cc2)[C@@H]3CO)c1,-33
Clc1ccc(CNc2nc(SCc3ccc(Cl)cc3)nc3ccccc23)cc1,-48
O=C(CN1C(=O)CCc2cc(S(=O)(=O)N3CCCCC3)ccc21)N1CCOCC1,6
COc1ccc(-c2cc3c(=O)n(Cc4nc(-c5ccccc5)oc4C)ccn3n2)cc1,46
CO[C@H]1CC(O[C@@H]2/C(C)=C/C[C@@H]3C[C@@H](C[C@]4(C=C[C@H](C)[C@@H](C5CCCCC5)O4)O3)OC(=O)[C@@H]3C=C(C)[C@@H](O)[C@H]4OC/C(=C\C=C\[C@@H]2C)[C@]43O)O[C@@H](C)C1O[C@H]1C[C@H](OC)[C@@H](O)[C@H](C)O1 (stereo partly drawn),-73*
c1coc(CN(CCN2CCOCC2)Cc2nc3c(s2)CCCC3)c1,-26
Cc1ccc(-c2coc(-c3ccc(NC(=O)Nc4ccc(C)c(F)c4)cc3)n2)cc1,48
CC1CCN(S(=O)(=O)c2ccc3c(ccc(=O)n3CC(=O)Nc3ccc(F)c(Cl)c3)c2)CC1,-66
COc1cc(NC(=O)Nc2ccc(-c3nc(-c4ccccc4)co3)cc2)cc(OC)c1OC,-88*
CCN(CC)C(=O)C1Cn2ccnc2C2(CCN(c3ncccn3)CC2)O1 (stereo not drawn),83
COc1cc(C(=O)N2CCc3c([nH]c4ccccc34)C2c2ccc(C)cc2)cc(OC)c1OC (stereo not drawn),265
COCCC(=O)N1CCc2nc(N3CCOCC3)nc(NC(C)C)c2C1,31
O=C1N(Cc2ccccn2)C(=O)C2(CCN(Cc3ccc(F)cc3F)CC2)N1CCc1ccccc1,2
CCN(Cc1cnn(CC)c1)Cc1nc(-c2ccco2)no1,-12
CCOC(=O)c1nn(CCc2ccccc2)c2c1CN(C(=O)c1ccc3cc[nH]c3c1)CC2,-13
NC(=O)N1C[C@@H]2OCC(=O)N(CC3CCCC3)[C@H]2C1,-30
